From PubChem BioAssay (Tox21) come the findings set out here.

“And” between values parts separate entries of the source, which are not always exact repeats. Equal entries are not always repeated. Results filed as inconclusive are left out. Some structures have more than one record in an assay (separate samples or runs), and their calls can disagree. The source made the active and inactive calls. Unless noted, the call rests on the fitted dose curve; in most records, active means well fitted curve in the direction sought with a large enough effect in the repeat runs; inconclusive means weak or mixed curves; inactive means no such curve, though single readings can be large; an effect the other way counts as inactive or inconclusive.

Experiment [1] is described as follows: qHTS assay to identify small molecule antagonists of the retinoid acid receptor (RAR) signaling pathway - cell viability counter screen (AID 1159551). Further: nearly all actives have a fitted effect of over 35% in size. Further: potency means the concentration at half of the fitted maximal effect. The essentials:
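C3RL4 RARE-luciferase line; cpds + retinol 1 uM final, 6 h, 37 C/5% CO2; CellTiter-Glo ATP luminescence, 30 min RT.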
A general note: In qHTS, concentration-response curves come from the screen itself.

Experiment [2] in a line: qHTS assay to identify small molecule antagonists of the retinoic acid receptor (RAR) signaling pathway (AID 1159552; further: nearly all actives have a fitted effect of over 50% in size; further: potency means the concentration at half of the fitted maximal effect). In outline: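 Test chemicals and DMSO controls were pin-transferred onto C3RL4 cells a day after seeding; retinol (1 uM final) followed at once. Luminescent reporter output was quantified after 6 hr of co-incubation and 30 min with detection reagent.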
The nature of experiment [3]: qHTS assay to identify small molecule agonists of the retinoic acid receptor (RAR) signaling pathway (AID 1159553). Further: potency means the concentration at half of the fitted maximal effect. The essentials: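 RARE-luc C3RL4 cells; overnight attachment 37 C/5% CO2; compound (DMSO) 6 hr; luciferase reagent, 30 min RT; luminescence read-out.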
Experiment [4] can be described thus: qHTS assay to identify small molecule antagonists of the estrogen related receptor (ERR) signaling pathway - cell viability counter screen (AID 1224818). Further: series mostly up to about 46 µM. The essentials:
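Fluorescence from CellTiter-Fluor, read 30 min after reagent addition at 37 C, measured viability of ERR cells exposed to compounds for 17.5 h. Cells had settled 6 h before dosing.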

A short description of experiment [5]: qHTS assay to identify small molecule antagonists of the estrogen related receptor signaling pathway with the pleiotropic PPARgamma coactivator (PGC) cell viability counter screen (AID 1224822; further: series mostly up to about 46 µM). The essentials: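 Fluorescence read-out of CellTiter-Fluor after 30 min at 37 C; PGC/ERR cells, 2,000 per well, had been exposed to DMSO-dissolved compounds for 17.5 h following a 6 h pre-incubation.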

The nature of experiment [6]: qHTS assay to identify small molecule antagonists of the estrogen related receptor (ERR) signaling pathway from Tox21 library - cell viability counter screen (AID 1224834). Further: nearly all actives have a fitted effect of over 30% in size. The essentials:
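Multiplexed viability counter screen in ERR cells: 17.5 h compound exposure at 37 C, CellTiter-Fluor added, 30 min at 37 C/5% CO2, fluorescence read.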

Experiment [7] is described as follows: qHTS assay to identify small molecule antagonists of the estrogen related receptor (ERR) signaling pathway (AID 1224819;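 further: luminescence from an ERR-driven luciferase reporter measured with One-Glo reagent; series mostly up to about 46 µM; nearly all actives have a fitted effect of over 50% in size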). In outline: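 Luminescence readout (One-Glo, 30 min, RT) of ERR cell line after 18 h compound exposure at 37 C; cells seeded 2,000/well, pre-incubated 6 h, compounds pinned from DMSO stocks.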
In experiment [8] the test system is estrogen-related receptor alpha (ERRalpha) with PGC-1alpha coactivator, human. As to the kind of experiment: qHTS assay to identify small molecule antagonists of the estrogen related receptor signaling pathway with the pleiotropic PPARgamma coactivator (PGC) (AID 1224821; calls by dose curve;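 further: series mostly up to about 46 µM; lower luminescence signal means antagonism of PGC/ERR signalling; nearly all actives have a fitted effect of over 50% in size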). In outline: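 A PGC/ERR cell line supplied by NTP is seeded, allowed 6 h at 37 C, and treated with test compounds in DMSO for 18 h. Signal is then measured as luciferase luminescence using One-Glo.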

The nature of experiment [9]: qHTS assay to identify small molecule agonists of the estrogen related receptor signaling pathway with the pleiotropic PPARgamma coactivator (PGC) (AID 1224823). In outline:
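Compounds dissolved in DMSO are added by pin tool to PGC/ERR cells that have settled for 6 h, and incubation continues 18 h at 37 C. Reporter output is measured as One-Glo luminescence.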

The nature of experiment [10]: qHTS assay to identify small molecule agonists of the estrogen related receptor (ERR) signaling pathway (AID 1224820). In outline:
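An ERR cell line provided by NTP was seeded at 2,000 cells per well and allowed to settle for 6 h before compounds in DMSO were added. After 18 h at 37 C, luciferase activity was measured by One-Glo luminescence.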
On the % scale 0 is the no-effect control and ±100 the full control effect.

As to `c1ccc2n[nH]nc2c1`, the Potency result in experiment [1], in experiment [2] and in [3] was “inactive” in each case.
With `COc1nc(C)nc(Cl)c1NC1=NCCN1`, the Potency result in experiment [1], in [2], in experiment [3], in [4], in experiment [5] and in [6] was “inactive” in each case.
On to `CN(C)c1ccc(C(=C2C=CC(=[N+](C)C)C=C2)c2ccccc2)cc1`, for which, in experiment [1], the Potency is 10.6 µM (active) [middle of 4 runs].
Still for that read-out and setting: under `OCCN1CCNCC1` stands “inactive”.
Take `O=C(O)Cn1cnnn1`: the Potency entry in experiment [1], in experiment [2] and in experiment [3] was “inactive” in each case.
Turning to `Cc1cccc(O)c1C`, the Potency entry in [1], in [2] and in [3] was “inactive” in each case.
Turning to `NCCO`, the Potency entry in experiment [1], in [2], in experiment [3], in [4], in experiment [5] and in experiment [6] was “inactive” each time.
With `Cc1cccc2n[nH]nc12`, the Potency result in [1], in [2] and in experiment [3] was “inactive” in each case.
As for `O=C1OC2(c3ccc(O)cc3Oc3cc(O)ccc32)c2ccccc21`, the Potency result in experiment [1] is “inactive”.
On to `CC(C)CCOCc1ccccc1`, for which the Potency entry in experiment [1], in [2] and in [3] was “inactive” each time.
As for `O=c1n(CC2CO2)c(=O)n(CC2CO2)c(=O)n1CC1CO1` (stereo not drawn), the Potency entry in experiment [1], in [2] and in experiment [3] was “inactive” each time.
As to `C1COC(NC(C2CC2)C2CC2)=N1`, the Potency result in [1], in experiment [2], in experiment [3], in experiment [4], in experiment [7] and in [8] was “inactive” each time. Moreover, the Potency entry in experiment [5] and in experiment [6] was “inactive” each time. The compound was classed as inactive in [9].
`CC(=O)Nc1ccc(C(=O)CCl)cc1`: the Potency entry in experiment [1] and in experiment [3] was “inactive” throughout. Further, the Potency entry in experiment [2] was “inactive and 48.6 µM (active)”.
For the compound `CC1=C(C=O)C(C)(C)CC=C1`, the Potency entry in [1], in experiment [2] and in [3] was “inactive” each time.
Regarding `CC[C@]1(O)C[C@@H]2CN(CCc3c([nH]c4ccccc34)[C@@](C(=O)OC)(c3cc4c(cc3OC)N(C)[C@H]3[C@@](O)(C(=O)OC)[C@H](OC(C)=O)[C@]5(CC)C=CCN6CC[C@]43[C@@H]65)C2)C1`, in experiment [1], the Potency entry is “inactive”.
Consider `CCCCN(CCO)CCCC`, for which the Potency entry in [1], in [2] and in [3] was “inactive” in each case.
As for `CCCNC(C)C(=O)Nc1ccccc1C` (stereo not drawn), the Potency result in [1], in [2], in experiment [3], in experiment [4], in [5] and in experiment [6] was “inactive” in each case.
For `NC12CC3CC(CC(C3)C1)C2`, the Potency result in experiment [1], in experiment [2], in [3], in experiment [4], in experiment [5] and in experiment [6] was “inactive” each time.
As to `O=C1NCC2(CCN(CCc3ccccc3)CC2)O1`, the Potency entry in [1], in experiment [2], in experiment [3], in experiment [4], in [5] and in experiment [6] was “inactive” throughout.
`Nc1nc(=S)c2[nH]cnc2[nH]1`: the Potency result in [1] and in [3] was “inactive” each time. For the same compound, the Potency entry in [2] was “inactive and 24.3 µM (active)”.
For `CC(=O)OCC1=C(C(=O)O)N2C(=O)[C@@H](NC(=O)Cc3cccs3)[C@H]2SC1`, the Potency entry in experiment [1], in [2], in experiment [3], in [4], in experiment [5] and in experiment [6] was “inactive” throughout.
Consider `Cc1cc(C(C)(C)C)c(O)c(C(C)(C)C)c1`, for which the Potency entry in [1] was “inactive”.
Regarding `CC1COc2c(N3CCN(C)CC3)c(F)cc3c(=O)c(C(=O)O)cn1c23` (stereo not drawn), the Potency result in experiment [1], in experiment [2], in experiment [3], in experiment [4], in [5] and in experiment [6] was “inactive” throughout.
On to `CCCOC(=O)c1cc(O)c(O)c(O)c1`, for which the Potency entry in [1] is “inactive”.
Regarding `CC(C)(C)c1cc(C(C)(C)C)c(O)c(C(C)(C)C)c1`, in [1], the Potency result was “inactive”.
As for `c1ccc2cc3c(ccc4ccccc43)cc2c1`, the Potency result in [1] and in experiment [2] was “inactive” in each case. Moreover, the Potency in [3] is 2.74 µM (active) and 3.86 µM (active).
Regarding `c1ccc2c(c1)-c1cccc3c1c-2cc1ccccc13`, the Potency result in experiment [1] and in experiment [2] was “inactive” each time.
For `NC(Cc1ccc(Cl)cc1)C(=O)O` (stereo not drawn), in experiment [1], the activity change, negative = cytotoxicity was 2.93% [at 0.349 µM] (inactive). Moreover, in experiment [2], the activity, negative = inhibition is 4.68% [at 0.349 µM] (inactive). Also, in experiment [3], the activation is 0.724% [at 0.756 µM] (inactive). For the same compound, the Potency entry in [4], in [7], in [8] and in experiment [5] was “inactive” throughout. Further, the compound was called inactive in [10] and in experiment [9]. Also, the viability change, negative = cytotoxic in experiment [6] is -4.51% [at 0.349 µM] (inactive).
As to `CC(=O)C1=C(C)[C@@H]2C[C@@]3(C1)[C@H](C)CC[C@H]3C2(C)C`, the Potency entry in [1] was “inactive”.
For the compound `COc1cc(C(=S)N2CCOCC2)ccc1O`, the Potency result in experiment [1], in [2] and in experiment [3] was “inactive” in each case.
Turning to `N[C@@H]1CONC1=O`, the Potency entry in [1], in experiment [2], in [3], in [4], in [7] and in experiment [8] was “inactive” each time. Besides, the Potency entry in experiment [5] and in experiment [6] was “inactive” throughout. The call in [10] and in experiment [9] was inactive.
In the case of `Nc1ccc(O)cc1`, the Potency entry in experiment [1] and in experiment [2] was “inactive” throughout. Also, in experiment [3], the Potency was 20.1 µM (active).
As for `CCn1c2ccccc2c2cc(N)ccc21`, in [1], the Potency result is “inactive”.
Still for that read-out and setting: next, `BrC1CCC(Br)C(Br)CCC(Br)C(Br)CCC1Br` (stereo not drawn): “inactive”.
With `CC(C)C(=O)c1c(C(C)C)nn2ccccc12`, the Potency entry in experiment [1], in [2], in experiment [3], in [4], in experiment [7] and in experiment [8] was “inactive” throughout. The Potency result in experiment [5] and in experiment [6] was “inactive” in each case. The outcome in experiment [10] and in [9] was inactive.
Regarding `O=C1CC2(CCCC2)CC(=O)N1CCCCN1CCN(c2ncccn2)CC1`, the Potency result in [1], in experiment [2], in experiment [3], in experiment [4], in experiment [7] and in experiment [8] was “inactive” in each case. The Potency result in experiment [5] and in [6] was “inactive” each time. The result in experiment [10] and in experiment [9] was inactive.
In the case of `c1ccc2c(c1)CCCC2C1=NCCN1` (stereo not drawn), the Potency result in experiment [1], in experiment [2], in [3], in [4], in experiment [5] and in experiment [6] was “inactive” in each case.
